# From ChEMBL document CHEMBL1156829
# Several values for one entry are separate records, joined by “and”; a condition that tells them apart may be missing. Equal entries are not always repeated. Whole data set: some 5,400 compounds, median “IFI” near 2, cut for the highest 2% near 22. This is one part of a sample in which the highest values are shown more often than they occur.
# Test: NOVARTIS: Inhibition Frequency Index (IFI) - the number of HTS assays where a compound showed > 50% inhibition/induction, expressed as a percentage of the number of assays in which the compound was tested.
# Format: functional
row,SMILES,IFI
1,O=c1cc[nH]c2cc(N3CCCCCC3)c(F)cc12,0%
2,O=C(Cc1ccccc1)Nc1ccc(C(=O)Nc2ccc(-c3nc4ccc(NC(=O)c5ccc(NC(=O)Cc6ccccc6)cc5)c(Cl)c4[nH]3)cc2)cc1,7.58%
3,CCCCNC(=O)c1nn(-c2ccc(OC)cc2)c(=O)c2ccccc12,2.35%
4,CCN1/C(=C/c2cccc[n+]2C)Sc2ccc(OC)cc21,15.4%
5,NCC(c1ccc(F)cc1)c1ccc(F)cc1,0%
6,CN(C)c1ccc(C(=Cc2cc(-c3ccccc3)cc(-c3ccccc3)[o+]2)c2ccc(N(C)C)cc2)cc1,12.7%
7,CN(C)c1ccc(/C=C/c2cccc[n+]2C)cc1,6.3%
8,COc1cccc2cc(-c3nc(-c4ccccc4)cs3)c(=O)oc12,6.45%
9,COc1ccc2c(c1)C(C)=CC(C)(C)N2C(=O)CSc1nnc(-c2ccc(C)cc2)o1,0%
10,CSc1oc(-c2ccccc2)nc1C(N)=O,0%
11,CCN1C(=Cc2sc3cc(NC(C)=O)ccc3[n+]2CC)C=Cc2cc(C)ccc21,7.69%
12,CCCCNC(=S)N(Cc1cccs1)Cc1cc2cc(C)ccc2[nH]c1=O,1.82%
13,C1=C(c2ccc(CN3CCCCC3)cc2)N2CCN=C2c2ccccc21,2.98%
14,CCN1C(=Cc2sc3ccccc3[n+]2C)C=Cc2cccc(C)c21,23.1%
15,CC(=O)N(Cc1ccc(F)cc1)C1=C(NCCc2ccccc2)C(=O)c2ccccc2C1=O,8.33%
16,CNC1=C(N(Cc2ccc(Cl)c(Cl)c2)C(C)=O)C(=O)c2ccccc2C1=O,14.3%
17,CCCCNC(=O)NC(Cc1c[nH]c2ccccc12)C(=O)NC1CCCCC1 (stereo unspecified),4.21%
18,CCN1/C(=C/c2ccc3ccccc3[n+]2CC)Sc2sc3ccccc3c21,18.3%
19,Cc1ccc(CSCc2ccc(C(=O)NC3CC3)o2)cc1,0%
20,CCn1c2ccccc2[n+]2c(C)cc(C)nc12,7.14%
21,Cc1ccc(-c2cc(-c3cc(Cl)ccc3O)on2)cc1,0%
22,Oc1c2c(nc3cc(-c4ccccc4)nn13)CCCC2,7.14%

row,SMILES,IFI
1,CCC(C)(C)c1ccc(Oc2ccc(NC(=O)c3ccc([N+](=O)[O-])o3)cc2)cc1,15.2%
2,CC[n+]1c(C=CC=C2N(C)c3ccccc3C2(C)C)sc2ccccc21,28.6%
3,c1ccc(-c2cc(N3CCOCC3)nc(-c3ccccn3)n2)nc1,15.4%
4,O=C(CSc1oc(-c2ccc(Cl)cc2)nc1[P+](c1ccccc1)(c1ccccc1)c1ccccc1)c1ccccc1,21.4%
5,COc1nc(C)nc(NC(=O)NC(=O)c2c(OC)ccc([N+](=O)[O-])c2OC)n1,2.61%
6,CCN1/C(=C/C=C/c2sc3ccccc3[n+]2CC)Sc2ccccc21,21.7%
7,COc1cc(NC(C)CCCN(Cc2ccc(Cl)cc2)C(=O)Nc2cccc(C(F)(F)F)c2)c2ncccc2c1 (stereo unspecified),2.7%
8,Brc1ccc(C=Nc2ccc(-c3nc4cc(-c5ccc6[nH]c(-c7ccc(N=Cc8ccc(Br)cc8)cc7)nc6c5)ccc4[nH]3)cc2)cc1,23.1%
9,CCN(CC)S(=O)(=O)c1ccc(-c2csc(Nc3ccc(C)c(C)c3)n2)cc1,4.71%
10,CCN1/C(=C/c2cccc[n+]2C)C=Cc2ccc(C)cc21,7.79%
11,CC(=O)N(C1=C(N2CCOCC2)C(=O)c2ccccc2C1=O)c1ccc(I)cc1,18.7%
12,c1ccc(CSc2scnc2[P+](c2ccccc2)(c2ccccc2)c2ccccc2)cc1,27.8%
13,O=C(N/C(=C/C=C/c1ccccc1)C(=O)N1CCCCC1)c1ccc([N+](=O)[O-])cc1,0.685%
14,CCOC(=O)c1cc(S(=O)(=O)NCc2ccc(F)cc2)n[nH]1,0%
15,CC[n+]1c(C=CN(C)C)sc2ccccc21,4.62%
16,COc1ccc(C(=O)Nc2ccc(-c3nc4ccc(NC(=O)c5ccc(OC)cc5)cc4[nH]3)cc2)cc1,12.8%
17,CN1C=CC(=Cc2sc3ccccc3[n+]2C)C=C1,0%
18,O=C(Nc1ccc(NC(=O)c2ccco2)cc1Cl)c1ccccc1,0%
19,CCCCN(C)Cc1cc(-c2cccc(OC)n2)ccc1O,3.42%
20,CCC(=O)CC(O)C[C@@H](C)C[C@H](NC(=O)[C@@H]1C[C@H](C)CN1C(=O)/C=C/[C@@H](C)CC)C(=O)N[C@H](C(=O)NC(C)(C)C(=O)N[C@@H](CC(C)C)C(=O)N[C@@H](CC(C)C)C(=O)NC(C)(C)C(=O)NC(C)(C)C(=O)NCCC(=O)N[C@@H](C)CN(C)C)[C@H](O)C(C)C (stereo partly specified),12.1%
21,COCC(=O)NCc1ccc(OC2CCN(CC(c3ccccc3)c3ccccc3)CC2)cc1,1.41%
22,CCOC(=O)C1=C(CC)NC2=C(C(=O)CC(C)(C)C2)C1c1ccccc1F (stereo unspecified),4.6%

row,SMILES,IFI
1,FC(F)(F)c1cccc(Nc2nc3nonc3nc2Nc2ccc(Br)cc2)c1,22.2%
2,C=CCN1C=CC(=Cc2sc3ccccc3[n+]2C)c2ccccc21,17.6%
3,COCCN1C(=O)c2ccccc2C(C(=O)Nc2cccc(C(F)(F)F)c2)C1c1cccs1 (stereo unspecified),9.09%
4,CCN1C(=Cc2sc3ccccc3[n+]2C)C=Cc2ccc(C)cc21,23.8%
5,Cc1nc2ccc(Cl)cc2c(O)c1I,0.752%
6,C=CCSc1nc2sc3c(c2c(=O)n1-c1ccccc1)CCN(C)C3,7.55%
7,CN(C)c1ccc(-c2nc(-c3ccc(-c4[nH]c(-c5ccc(N(C)C)cc5)nc4-c4ccccc4)cc3)c(-c3ccccc3)[nH]2)cc1,12.5%
8,O=C(Nc1cccc(Oc2ccccc2)c1)NC(CN1CCCC1)c1ccccc1 (stereo unspecified),7.04%
9,COc1ccc(-c2ccc(C=NNC(=O)CNC(=O)c3ccc4c(c3)OCO4)o2)cc1Cl,0%
10,Cc1cc(/C=C2/SC(=S)N(CC(=O)O)C2=O)c(C)n1-c1ccccc1,0%
11,CCCCCC[n+]1ccccc1C=Cc1ccc(N(C)C)cc1,27.6%
12,CC(c1nc2ccccc2c(=O)n1C)N1CCN(C(=O)C(C)(C)C)CC1 (stereo unspecified),0%
13,CC[n+]1c(/C=C/C=C2\N(C)c3ccccc3C2(C)C)n(-c2ccccc2)c2cc(Cl)ccc21,33.3%
14,Cc1ccc(-c2c3c4n(c(-c5ccc(Cl)cc5)cn4c2C(=O)Nc2ccccc2Cl)CCCC3)cc1,6.06%
15,N#Cc1c(-c2ccccc2)cc(N2CCN(Cc3ccc(Cl)cc3)CC2)n2c1nc1ccccc12,7.5%
16,O=C(Nc1cccc(Cl)c1)c1cc2ccccc2cc1O,9.62%
17,OCCCNc1cc(-c2ccccn2)nc(-c2ccccn2)n1,15.4%
18,c1ccc(CSc2nc3ccncc3[nH]2)cc1,0%
19,CCCCc1c(C)nc2c(OC)cccc2c1O,0%
20,Cc1ccc(-c2cc(C(=O)OCC(=O)c3cccc([N+](=O)[O-])c3)c3cc(C)ccc3n2)cc1,0%
21,Cc1ccn2c(NC(C)(C)CC(C)(C)C)c(-c3ccccc3OC(=O)CCc3ccccc3)nc2c1,3.74%
22,N#CC(c1ccc(C(F)(F)F)cc1)c1ccc2c(C(F)(F)F)cc(C(F)(F)F)nc2n1 (stereo unspecified),26.3%

row,SMILES,IFI
1,CCOc1ccc(NC(=O)C2c3ccccc3C(=O)N(CC(C)C)C2c2cccs2)cc1 (stereo unspecified),6.25%
2,Cn1c(=O)c(Cl)c2c3c(c(Cl)ccc31)C(=O)c1ccccc1-2,3.03%
3,FC(F)(F)c1cccc(Nc2nc3nonc3nc2Nc2ccc(Cl)cc2)c1,22.7%
4,COc1ccc2c(c1)C(C)(CC#N)C(=O)N2C (stereo unspecified),1.51%
5,CC(C)CN(C(C(=O)NC(CN1CCCC1)c1ccccc1)c1ccccc1)S(=O)(=O)c1ccccn1 (stereo unspecified),1.96%
6,CCN1/C(=C\C=C\C2=[N+](C)c3ccccc3C2(C)C)N(c2ccccc2)c2ccccc21,28.6%
7,CC1CCN(S(=O)(=O)c2ccc(C(=O)Nc3sc4c(c3C(N)=O)CCN(C)C4)cc2)CC1,0%
8,CC(C)(C)NC(=O)C(c1ccc(F)cc1)N(CCCN1CCOCC1)C(=O)c1ccc(-c2ccccc2)[nH]1 (stereo unspecified),3.16%
9,Cc1c(C(=O)NCCN2CCCC2)cnn1-c1ncc2c(n1)-c1ccccc1SC2,2.59%
10,CN(C)c1ccc(/C=C/c2cccc(/C=C/c3ccc(N(C)C)cc3)[n+]2C)cc1,25%
11,CC[n+]1c(/C=C2\Sc3ccc(C)cc3N2CCO)ccc2ccccc21,15.4%
12,CC[n+]1ccccc1C=Cc1ccc(N(C)C)cc1,6.57% and 5.88%
13,CC(C)(C)OCCN(CC(O)CN(Cc1ccccc1)C(=O)NC(c1ccccc1)c1ccccc1)S(=O)(=O)c1ccccc1 (stereo unspecified),0.935%
14,Cc1ccccc1C[n+]1cc(-c2ccc(Cl)cc2)n2c1CCC2,7.14%
15,O=C1c2ccccc2C(=O)c2c1ccc1nonc21,30.8%
16,OCCCNc1cc(-c2ccnc(Nc3cccc(Cl)c3)n2)ccn1,30.8%
17,CCOc1ccccc1-n1c(SCC(=O)c2ccc(Cl)cc2)nc2[nH]ncc2c1=O,1.16%
18,Clc1ccc(C[n+]2cc(-c3ccccc3)n3c2CCC3)cc1Cl,3.77%
19,O=C(c1cccc([N+](=O)[O-])c1)c1ccc(Cl)c(Cl)c1,0%
20,CC(C)C[C@@H](NC(=O)[C@H](C)NC(=O)CNC(=O)[C@@H](NC=O)C(C)C)C(=O)N[C@@H](C)C(=O)N[C@@H](C(=O)N[C@H](C(=O)N[C@@H](C(=O)N[C@@H](Cc1c[nH]c2ccccc12)C(=O)N[C@H](CC(C)C)C(=O)N[C@@H](Cc1c[nH]c2ccccc12)C(=O)N[C@H](CC(C)C)C(=O)N[C@@H](Cc1c[nH]c2ccccc12)C(=O)N[C@H](CC(C)C)C(=O)N[C@@H](Cc1c[nH]c2ccccc12)C(=O)NCCO)C(C)C)C(C)C)C(C)C,27.6%
